# ± gives the standard deviation.
# B1: H3 1-13 A R T Kac Q T A R Kac S T G G (peptide)
# chain: ARTKQTARKSTGG
# B2: H3 1-13 A R T Kac Q T A R K S T G G (peptide)
# chain: ARTKQTARKSTGG
# B3: H3 1-13 A R T Kac Q T A R Kme S T G G (peptide)
# chain: ARTKQTARKSTGG
# B4: H3 1-13 A R T Kme Q T A R Kme S T G G (peptide)
# chain: ARTKQTARKSTGG
# B5: H3 1-13 A R T Kac Q T A R Kme2 S T G G (peptide)
# chain: ARTKQTARKSTGG
# B6: H3 1-13 A R T K Q T A R K S T G G (peptide)
# chain: ARTKQTARKSTGG
# B7: H3 1-13 A R T Kac Q Tph A R K S T G G (peptide)
# chain: ARTKQTARKSTGG
# B8: H2B 17-29 A V T K A Q K Kac D G K Kac R (peptide)
# chain: AVTKAQKKDGKKR
# B9: H2B 17-29 A V T K A Q K K D G K Kac R (peptide)
# chain: AVTKAQKKDGKKR
# B10: H2B 17-29 A V T K A Q K K D G Kac Kac R (peptide)
# chain: AVTKAQKKDGKKR
# Columns and labels:
# Assay in all cases: peptide microarray binding signal (635 nm), min-max normalized on array (fraction of array maximum); higher = stronger binding
# [1] = molecular target: T1, HaloTag-ATRX ADD domain (163-292)
# T1 chain: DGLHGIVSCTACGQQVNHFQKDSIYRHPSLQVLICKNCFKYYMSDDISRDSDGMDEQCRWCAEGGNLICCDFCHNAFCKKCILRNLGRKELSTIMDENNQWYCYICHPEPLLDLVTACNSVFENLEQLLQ
# Procedure: (§1)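 Histone 13-mer peptides were synthesized as cellulose conjugates with a C-terminal 20-atom PEG linker and printed in triplicate on nitrocellulose. The sequence given is the unmodified backbone; PTMs (Kme1/2/3, Kac, Sph/Tph, Rme/Rme2a/Rme2s, Rcit) are listed in the label and the 'peptide modifications' condition. Slides were probed at 4 °C for 1 h with biotin-labelled (HQ)5-HaloTag reader fusions (ATRX-ADD, ING2-PHD) then streptavidin-Alexa647, or with rabbit histone antibodies then anti-rabbit Alexa647. The mean 635 nm signal of the triplicate spots was scaled 0-1 between the lowest and highest values on each array.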
# [2] = molecular target: HaloTag-ING2 PHD (mouse Ing2 200-280)
# Procedure: as §1
# [3] = molecular target: anti-H3K4me3 antibody ab8580
# Procedure: as §1
# [4] = molecular target: anti-H3K9me3 antibody ab8898
# Procedure: as §1
# [5] = peptide region: H3 1-13, peptide modifications: H3K4ac H3K9ac, binder concentration: 1:2,000 dilution
# [6] = peptide region: H3 1-13, peptide modifications: H3K4ac H3K9ac, binder concentration: 1:10,000 dilution
# [7] = peptide region: H3 1-13, peptide modifications: H3K4ac, binder concentration: 1:2,000 dilution
# [8] = peptide region: H3 1-13, peptide modifications: H3K4ac, binder concentration: 1:10,000 dilution
# [9] = peptide region: H3 1-13, peptide modifications: H3K4ac H3K9me1, binder concentration: 1:2,000 dilution
# [10] = peptide region: H3 1-13, peptide modifications: H3K4ac H3K9me1, binder concentration: 1:10,000 dilution
# [11] = peptide region: H3 1-13, peptide modifications: H3K4me1 H3K9me1, binder concentration: 1:2,000 dilution
# [12] = peptide region: H3 1-13, peptide modifications: H3K4me1 H3K9me1, binder concentration: 1:10,000 dilution
# [13] = peptide region: H3 1-13, peptide modifications: H3K4ac H3K9me2, binder concentration: 1:2,000 dilution
# [14] = peptide region: H3 1-13, peptide modifications: H3K4ac H3K9me2, binder concentration: 1:10,000 dilution
# [15] = peptide region: H3 1-13, binder concentration: 1:2,000 dilution
# [16] = peptide region: H3 1-13, binder concentration: 1:10,000 dilution
# [17] = peptide region: H3 1-13, peptide modifications: H3K4ac H3T6ph, binder concentration: 1:2,000 dilution
# [18] = peptide region: H3 1-13, peptide modifications: H3K4ac H3T6ph, binder concentration: 1:10,000 dilution
# [19] = peptide region: H2B 17-29, peptide modifications: H2BK24ac H2BK28ac, binder concentration: 1:2,000 dilution
# [20] = peptide region: H2B 17-29, peptide modifications: H2BK24ac H2BK28ac, binder concentration: 1:10,000 dilution
# [21] = peptide region: H2B 17-29, peptide modifications: H2BK28ac, binder concentration: 1:2,000 dilution
# [22] = peptide region: H2B 17-29, peptide modifications: H2BK28ac, binder concentration: 1:10,000 dilution
# [23] = peptide region: H2B 17-29, peptide modifications: H2BK27ac H2BK28ac, binder concentration: 1:2,000 dilution
# [24] = peptide region: H2B 17-29, peptide modifications: H2BK27ac H2BK28ac, binder concentration: 1:10,000 dilution
binder,measurement,setting,value
B1,peptide microarray binding signal,"[1]; peptide region: H3 1-13, peptide modifications: H3K4ac H3K9ac, binder concentration: 50 nM",0.0941 ± 0.064
same,peptide microarray binding signal,"[1]; peptide region: H3 1-13, peptide modifications: H3K4ac H3K9ac, binder concentration: 500 nM",0.0794 ± 0.02
same,peptide microarray binding signal,"[2]; peptide region: H3 1-13, peptide modifications: H3K4ac H3K9ac, binder concentration: 10 nM",0.0863 ± 0.014
same,peptide microarray binding signal,"[2]; peptide region: H3 1-13, peptide modifications: H3K4ac H3K9ac, binder concentration: 100 nM",0.099 ± 0.0066
same,peptide microarray binding signal,[3]; [5],0.047 ± 0.0095
same,peptide microarray binding signal,[3]; [6],0.139 ± 0.057
same,peptide microarray binding signal,[4]; [5],0.102 ± 0.0083
same,peptide microarray binding signal,[4]; [6],0.123 ± 0.018
B2,peptide microarray binding signal,"[1]; peptide region: H3 1-13, peptide modifications: H3K4ac, binder concentration: 50 nM",0.0102 ± 0.00024
same,peptide microarray binding signal,"[1]; peptide region: H3 1-13, peptide modifications: H3K4ac, binder concentration: 500 nM",0.0281 ± 0.0023
same,peptide microarray binding signal,"[2]; peptide region: H3 1-13, peptide modifications: H3K4ac, binder concentration: 10 nM",0.214 ± 0.045
same,peptide microarray binding signal,"[2]; peptide region: H3 1-13, peptide modifications: H3K4ac, binder concentration: 100 nM",0.0856 ± 0.085
same,peptide microarray binding signal,[3]; [7],0.00445 ± 0.0025
same,peptide microarray binding signal,[3]; [8],0.00188 ± 0.00011
same,peptide microarray binding signal,[4]; [7],0.00439 ± 0.00098
same,peptide microarray binding signal,[4]; [8],0.0019 ± 0.00014
B3,peptide microarray binding signal,"[1]; peptide region: H3 1-13, peptide modifications: H3K4ac H3K9me1, binder concentration: 50 nM",0.00809 ± 0.00079
same,peptide microarray binding signal,"[1]; peptide region: H3 1-13, peptide modifications: H3K4ac H3K9me1, binder concentration: 500 nM",0.0149 ± 0.0037
same,peptide microarray binding signal,"[2]; peptide region: H3 1-13, peptide modifications: H3K4ac H3K9me1, binder concentration: 10 nM",0.0703 ± 0.011
same,peptide microarray binding signal,"[2]; peptide region: H3 1-13, peptide modifications: H3K4ac H3K9me1, binder concentration: 100 nM",0.1 ± 0.035
same,peptide microarray binding signal,[3]; [9],0.00664 ± 0.0014
same,peptide microarray binding signal,[3]; [10],0.0205 ± 0.012
same,peptide microarray binding signal,[4]; [9],0.00574 ± 0.00077
same,peptide microarray binding signal,[4]; [10],0.00565 ± 0.00024
B4,peptide microarray binding signal,"[1]; peptide region: H3 1-13, peptide modifications: H3K4me1 H3K9me1, binder concentration: 50 nM",0.00743 ± 0.00015
same,peptide microarray binding signal,"[1]; peptide region: H3 1-13, peptide modifications: H3K4me1 H3K9me1, binder concentration: 500 nM",0.0134 ± 0.00046
same,peptide microarray binding signal,"[2]; peptide region: H3 1-13, peptide modifications: H3K4me1 H3K9me1, binder concentration: 10 nM",0.105 ± 0.023
same,peptide microarray binding signal,"[2]; peptide region: H3 1-13, peptide modifications: H3K4me1 H3K9me1, binder concentration: 100 nM",0.145 ± 0.024
same,peptide microarray binding signal,[3]; [11],0.0452 ± 0.0073
same,peptide microarray binding signal,[3]; [12],0.0277 ± 0.0056
same,peptide microarray binding signal,[4]; [11],0.00387 ± 0.00011
same,peptide microarray binding signal,[4]; [12],0.00248 ± 0.00012
B5,peptide microarray binding signal,"[1]; peptide region: H3 1-13, peptide modifications: H3K4ac H3K9me2, binder concentration: 50 nM",0.00875 ± 0.0011
same,peptide microarray binding signal,"[1]; peptide region: H3 1-13, peptide modifications: H3K4ac H3K9me2, binder concentration: 500 nM",0.0157 ± 0.0031
same,peptide microarray binding signal,"[2]; peptide region: H3 1-13, peptide modifications: H3K4ac H3K9me2, binder concentration: 10 nM",0.0771 ± 0.0077
same,peptide microarray binding signal,"[2]; peptide region: H3 1-13, peptide modifications: H3K4ac H3K9me2, binder concentration: 100 nM",0.0944 ± 0.0071
same,peptide microarray binding signal,[3]; [13],0.00689 ± 0.0014
same,peptide microarray binding signal,[3]; [14],0.00702 ± 0.001
same,peptide microarray binding signal,[4]; [13],0.00331 ± 0.0003
same,peptide microarray binding signal,[4]; [14],0.00455 ± 0.00089
B6,peptide microarray binding signal,"[1]; peptide region: H3 1-13, binder concentration: 50 nM",0.0155 ± 0.00087
same,peptide microarray binding signal,"[1]; peptide region: H3 1-13, binder concentration: 500 nM",0.0263 ± 0.0017
same,peptide microarray binding signal,"[2]; peptide region: H3 1-13, binder concentration: 10 nM",0.0231 ± 0.0017
same,peptide microarray binding signal,"[2]; peptide region: H3 1-13, binder concentration: 100 nM",0.00957 ± 0.0015
same,peptide microarray binding signal,[3]; [15],0.00185 ± 0.00055
same,peptide microarray binding signal,[3]; [16],0.00126 ± 6.5e-05
same,peptide microarray binding signal,[4]; [15],0.00196 ± 0.00012
same,peptide microarray binding signal,[4]; [16],0.000807 ± 1.5e-05
B7,peptide microarray binding signal,"[1]; peptide region: H3 1-13, peptide modifications: H3K4ac H3T6ph, binder concentration: 50 nM",0.00693 ± 0.00026
same,peptide microarray binding signal,"[1]; peptide region: H3 1-13, peptide modifications: H3K4ac H3T6ph, binder concentration: 500 nM",0.0116 ± 0.0014
same,peptide microarray binding signal,"[2]; peptide region: H3 1-13, peptide modifications: H3K4ac H3T6ph, binder concentration: 10 nM",0.0574 ± 0.0059
same,peptide microarray binding signal,"[2]; peptide region: H3 1-13, peptide modifications: H3K4ac H3T6ph, binder concentration: 100 nM",0.0396 ± 0.0055
same,peptide microarray binding signal,[3]; [17],0.00242 ± 0.00029
same,peptide microarray binding signal,[3]; [18],0.00417 ± 0.00026
same,peptide microarray binding signal,[4]; [17],0.0013 ± 0.00014
same,peptide microarray binding signal,[4]; [18],0.000923 ± 9.6e-06
B8,peptide microarray binding signal,"[1]; peptide region: H2B 17-29, peptide modifications: H2BK24ac H2BK28ac, binder concentration: 50 nM",0.00524 ± 0.00097
same,peptide microarray binding signal,"[1]; peptide region: H2B 17-29, peptide modifications: H2BK24ac H2BK28ac, binder concentration: 500 nM",0.00786 ± 0.0018
same,peptide microarray binding signal,"[2]; peptide region: H2B 17-29, peptide modifications: H2BK24ac H2BK28ac, binder concentration: 10 nM",0.00412 ± 0.00017
same,peptide microarray binding signal,"[2]; peptide region: H2B 17-29, peptide modifications: H2BK24ac H2BK28ac, binder concentration: 100 nM",0.00432 ± 0.00035
same,peptide microarray binding signal,[3]; [19],0.00034 ± 3.1e-05
same,peptide microarray binding signal,[3]; [20],0.00131 ± 5.7e-05
same,peptide microarray binding signal,[4]; [19],0.000695 ± 4.4e-05
same,peptide microarray binding signal,[4]; [20],0.000519 ± 5.6e-06
B9,peptide microarray binding signal,"[1]; peptide region: H2B 17-29, peptide modifications: H2BK28ac, binder concentration: 50 nM",0.00194 ± 4.1e-05
same,peptide microarray binding signal,"[1]; peptide region: H2B 17-29, peptide modifications: H2BK28ac, binder concentration: 500 nM",0.00486 ± 0.00024
same,peptide microarray binding signal,"[2]; peptide region: H2B 17-29, peptide modifications: H2BK28ac, binder concentration: 10 nM",0.00209 ± 2.4e-05
same,peptide microarray binding signal,"[2]; peptide region: H2B 17-29, peptide modifications: H2BK28ac, binder concentration: 100 nM",0.00142 ± 1.5e-05
same,peptide microarray binding signal,[3]; [21],0.000396 ± 7e-06
same,peptide microarray binding signal,[3]; [22],0.000628 ± 6.7e-06
same,peptide microarray binding signal,[4]; [21],0.000166 ± 3.6e-06
same,peptide microarray binding signal,[4]; [22],0.000346 ± 3.8e-06
B10,peptide microarray binding signal,"[1]; peptide region: H2B 17-29, peptide modifications: H2BK27ac H2BK28ac, binder concentration: 50 nM",0.0047 ± 0.00043
same,peptide microarray binding signal,"[1]; peptide region: H2B 17-29, peptide modifications: H2BK27ac H2BK28ac, binder concentration: 500 nM",0.00386 ± 0.00024
same,peptide microarray binding signal,"[2]; peptide region: H2B 17-29, peptide modifications: H2BK27ac H2BK28ac, binder concentration: 10 nM",0.00418 ± 6.5e-05
same,peptide microarray binding signal,"[2]; peptide region: H2B 17-29, peptide modifications: H2BK27ac H2BK28ac, binder concentration: 100 nM",0.00276 ± 0.00023
same,peptide microarray binding signal,[3]; [23],0.00017 ± 5.6e-06
same,peptide microarray binding signal,[3]; [24],0.00114 ± 1.2e-05
same,peptide microarray binding signal,[4]; [23],0.000544 ± 3e-05
same,peptide microarray binding signal,[4]; [24],0.0011 ± 4e-05
